Reference: PubChem BioAssay (Tox21)
Results filed as inconclusive are left out. Calls of active or inactive are those of the source. Unless noted, calls come from the whole dose curve; as a rule, active = well fitted curve in the direction sought with a large enough effect in the repeat runs; inconclusive = weak or mixed curves; inactive = no such curve, though single readings can be large; an effect the other way counts as inactive or inconclusive.

Legend:
[1] = qHTS assay to identify small molecule antagonists of the estrogen receptor alpha (ER-alpha) signaling pathway using the BG1 cell line in the presence of 0.1 nM 17-beta-estradiol - cell viability counter screen (AID 1259241); note: nearly all actives have a fitted effect of over 40% in size
Method in brief: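 CellTiter-Fluor read (30 min, 37C) on ER-alpha/ERE-luc VM7Luc4E2 cells; 22 hr compound treatment; agonist 0.1 nM E2 final; same-well multiplex.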

[2] = qHTS assay to identify small molecule antagonists of the androgen receptor (AR) signaling pathway using the MDA cell line in the presence of 0.5 nM R1881 - cell viability counter screen (AID 1259242); note: nearly all actives have a fitted effect of over 45% in size
Method in brief: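 Live-cell protease activity was measured by CellTiter-Fluor fluorescence after 30 min. Before that, MDA-kb2 MMTV-luciferase cells had 16 hr at 37C without CO2, exposed to test compounds and 0.5 nM R1881 final.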

[3] = molecular target: Androgen receptor (Homo sapiens) (UniProt P10275); experiment: qHTS assay to identify small molecule antagonists of the androgen receptor (AR) signaling pathway using the MDA cell line in the presence of 0.5 nM R1881 (AID 1259243); note: nearly all actives have a fitted effect of over 50% in size
Method in brief: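 Luminescent reporter readout (ONE-Glo, 30 min, room temperature) after 16 hr co-treatment of MDA-kb2 cells with test compounds and 0.5 nM R1881 final, at 37C without CO2. The MMTV-driven luciferase responds to both AR and GR.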

[4] = molecular target: Estrogen receptor (Homo sapiens) (UniProt P03372); experiment: qHTS assay to identify small molecule antagonists of the estrogen receptor alpha (ER-alpha) signaling pathway using the BG1 cell line in the presence of 0.1 nM 17-beta-estradiol (AID 1259244); note: nearly all actives have a fitted effect of over 50% in size
Method in brief: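 Luciferase luminescence (ONE-Glo, 30 min at room temperature) was read after 22 hr at 37C exposure to compounds plus 17beta-estradiol at 0.1 nM final. Cells were VM7Luc4E2 with endogenous ER-alpha and an ERE-driven luciferase, pre-cultured 5 days in hormone-depleted medium.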

[5] = qHTS assay to identify small molecule HDAC inhibitors (AID 1259364); note: top concentration of the series differs between compounds; nearly all actives have a fitted effect of over 45% in size
Method in brief: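 Luminescence read after 30 min room-temperature HDAC-Glo incubation measures cellular class I/II HDAC activity. Compounds were applied for 2 hr at 37 C to HCT-116 wild-type cells seeded the day before.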

[6] = qHTS assay to identify small molecule HDAC inhibitors - cell viability counter screen (AID 1259365); note: series mostly up to about 92 µM; nearly all actives have a fitted effect of over 50% in size
Method in brief: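 To flag cytotoxic hits, 1,500 wild-type HCT-116 cells per well, plated the day before, receive test compounds for 2hr at 37 C before CellTiter-Glo reagent and a luminescence read.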

[7] = qHTS assay to identify small molecule agonists of the sonic hedgehog signaling (Shh) pathway - cell viability counter screen (AID 1259366); note: nearly all actives have a fitted effect of over 50% in size
Method in brief: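 Fluorescence from CellTiter-Fluor reports live cells in this counter screen. NIH/3T3-derived Gli1-Luc reporter cells receive test compounds for 24hr at 37C; reagent goes in at 23hr.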

[8] = qHTS assay to identify small molecule agonists of the sonic hedgehog signaling (Shh) pathway (AID 1259368; calls by dose curve;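 note: NIH/3T3-derived 3T3Gli1-Luc cells carrying a stable Gli1-driven firefly luciferase reporter; series mostly up to about 92 µM; nearly all actives have a fitted effect of over 15% in size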)
Method in brief: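 Luminescence was read after 30 min at room temperature with luciferase reagent. Before that, 3T3Gli1-Luc cells (NIH/3T3 clone, stable Gli1-Luc reporter; 2,000/well) were exposed to compounds for 24 hr at 37C, 5% CO2, compounds being added 4 hr post-plating.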

[9] = qHTS assay to identify small molecule antagonists of the sonic hedgehog signaling (Shh) pathway (AID 1259369; calls by dose curve; note: nearly all actives have a fitted effect of over 45% in size)
Method in brief: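 Antagonist mode: compound added to 3T3 Gli1-Luc cells followed by conditioned-medium stimulation, 24 h at 37 C, 5% CO2. Inhibition taken as loss of Gli1-driven luciferase luminescence.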

[10] = molecular target: Estrogen receptor beta (Homo sapiens) (UniProt Q92731); experiment: qHTS assay to identify small molecule agonists of the estrogen receptor beta (ER-beta) signaling pathway (AID 1259377; active = well fitted activation curve with a large enough effect in the signal ratio in the repeat runs, not every such curve was filed as active; the % refers to the signal ratio)
Method in brief: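 Screening used GripTite ER-beta-UAS-bla cells held in 2% charcoal-stripped FBS medium. After overnight (16 hr) compound incubation at 37C, beta-lactamase activity was detected with a FRET substrate by fluorescence.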

[11] = qHTS assay to identify small molecule agonists of the androgen receptor (AR) signaling pathway in the presence of an antagonist - cell viability counter screen (AID 1259379);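 note: MDA-kb2 human breast cancer cells carrying an MMTV luciferase reporter; series mostly up to about 92 µM; nearly all actives have a fitted effect of over 25% in size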
Method in brief: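 Cytotoxicity counter-screen run in the same wells as the nilutamide-challenged (3.0 µM final) AR agonist assay in MDA-kb2 cells. Compounds tested at 15 concentrations for 16 h, 37 °C without CO2; CellTiter-Fluor fluorescence read.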

[12] = qHTS assay to identify small molecule agonists of the estrogen receptor beta (ER-beta) signaling pathway - cell viability counter screen (AID 1259380); note: nearly all actives have a fitted effect of over 30% in size
Method in brief: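 Cell viability counter screen: CellTiter-Glo luminescence (30 min, room temperature) measured in the same wells as the beta-lactamase readout, after 16 hr compound exposure at 37C of ER-beta-bla HEK293T cells in 2% charcoal-stripped FBS medium.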

[13] = qHTS assay to identify small molecule antagonists of the estrogen receptor beta (ER-beta) signaling pathway - cell viability counter screen (AID 1259382); note: series mostly up to about 92 µM; nearly all actives have a fitted effect of over 55% in size
Method in brief: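 Cytotoxicity was measured in the same wells by CellTiter-Glo luminescence after 30 min at room temperature. Cells were ER-beta-bla HEK293T in charcoal-stripped serum, given compound together with 1 nM E2 and incubated 16 h at 37C.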

[14] = molecular target: Estrogen receptor (Homo sapiens) (UniProt P03372); experiment: qHTS assay to identify small molecule agonists of the estrogen receptor alpha (ER-alpha) signaling pathway in the presence of an antagonist (AID 1259383; calls by dose curve; note: top concentration of the series differs between compounds; nearly all actives have a fitted effect of over 15% in size)
Method in brief: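 Agonist-mode confirmation run in the presence of 10.0nM (final) ICI-182,780 antagonist. The reporter was ERE-driven luciferase in VM7Luc4E2 cells, grown in charcoal-stripped serum. Cells were exposed to 15-concentration compound series for 22hr, then ONE-Glo luminescence was read.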

[15] = qHTS assay to identify small molecule agonists or antagonists of the thyroid stimulating hormone receptor (TSHR) signaling pathway - wild type cell line counter screen (AID 1259384; calls by dose curve)
Method in brief: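 Wild-type Hek293 cells, 800/well, 18 h at 37C, then compound with Ro20-1724 for 30 min RT. cAMP by HTRF (cAMP-d2/anti-cAMP cryptate), 1 h RT, fluorescence read. 15 concentrations, triplicates.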

[16] = molecular target: Thyrotropin receptor (Homo sapiens) (UniProt P16473); experiment: qHTS assay to identify small molecule antagonists of the thyroid stimulating hormone receptor (TSHR) signaling pathway (AID 1259385; calls by dose curve; note: nearly all actives have a fitted effect of over 20% in size)
Method in brief: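 TSHR-HEK293 cells (800/well) plated 18 h, then compounds with Ro20-1724 and TSH at 1.5 ng/mL final, 30 min at room temperature. cAMP quantified by HTRF (cAMP-d2/anti-cAMP-cryptate, 1 h); 15 concentrations in triplicate.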

[17] = molecular target: Estrogen receptor beta (Homo sapiens) (UniProt Q92731); experiment: qHTS assay to identify small molecule antagonists of the estrogen receptor beta (ER-beta) signaling pathway (AID 1259378; active = well fitted inhibition curve with a large enough effect in the signal ratio in the repeat runs, not every such curve was filed as active; the % refers to the signal ratio)
Method in brief: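 ER-beta-UAS-bla HEK293T cells in 2% charcoal-stripped FBS medium treated with compound plus 1nM final 17-beta-estradiol for 16 hr at 37C. Beta-lactamase reporter read by FRET substrate fluorescence after 2 hours at room temperature.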

[18] = qHTS assay to identify small molecule phospholipidosis (PLD) inducers (AID 1259344; active = well fitted curve in the direction sought with a large enough effect; an effect the other way counts as inactive or inconclusive)
Method in brief: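 Image-based: LipidTOX Red pit count/intensity per well and per cell; HepG2, 24 h compound at 37 C, PFA fixation, Hoechst counterstain.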

[19] = qHTS assay to identify small molecule antagonists of the sonic hedgehog signaling (Shh) pathway - cell viability counter screen (AID 1259367); note: nearly all actives have a fitted effect of over 55% in size
Method in brief: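 Tox21 library chemicals were tested on a Gli1-Luc NIH/3T3 clone (2,000 cells/well) stimulated by conditioned medium; viability was quantified as fluorescence from CellTiter-Fluor reagent added at 23 hr.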

[20] = molecular target: Androgen receptor (Homo sapiens) (UniProt P10275); experiment: qHTS assay to identify small molecule agonists of the androgen receptor (AR) signaling pathway in the presence of an antagonist (AID 1259381; calls by dose curve; note: nearly all actives have a fitted effect of over 15% in size)
Method in brief: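 Agonist-mode confirmation run against 3.0 uM final nilutamide: compounds titrated at 15 concentrations onto MDA-kb2 MMTV-luciferase reporter cells. Luminescence measured with ONE-Glo following 16 hr incubation, 37C, 0% CO2.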

Measured: Potency

Chain of Estrogen receptor (Homo sapiens) (P03372 whole entry, looked up): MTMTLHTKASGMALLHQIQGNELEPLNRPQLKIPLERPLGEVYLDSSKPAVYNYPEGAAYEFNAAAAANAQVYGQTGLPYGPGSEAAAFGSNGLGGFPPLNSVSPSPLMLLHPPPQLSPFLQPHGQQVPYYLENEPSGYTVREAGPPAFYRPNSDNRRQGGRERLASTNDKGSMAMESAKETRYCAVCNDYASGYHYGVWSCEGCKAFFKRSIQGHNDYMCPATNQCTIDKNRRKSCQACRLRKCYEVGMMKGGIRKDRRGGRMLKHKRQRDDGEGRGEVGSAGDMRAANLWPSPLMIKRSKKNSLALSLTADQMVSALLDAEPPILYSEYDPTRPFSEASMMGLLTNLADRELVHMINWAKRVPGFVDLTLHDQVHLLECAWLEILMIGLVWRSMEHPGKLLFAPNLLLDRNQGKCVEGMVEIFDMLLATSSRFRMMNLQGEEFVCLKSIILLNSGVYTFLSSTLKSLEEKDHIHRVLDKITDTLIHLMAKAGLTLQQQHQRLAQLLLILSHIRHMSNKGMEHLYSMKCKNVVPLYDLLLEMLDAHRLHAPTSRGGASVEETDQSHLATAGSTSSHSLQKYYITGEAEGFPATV
Chain of Androgen receptor (Homo sapiens) (P10275 whole entry, looked up): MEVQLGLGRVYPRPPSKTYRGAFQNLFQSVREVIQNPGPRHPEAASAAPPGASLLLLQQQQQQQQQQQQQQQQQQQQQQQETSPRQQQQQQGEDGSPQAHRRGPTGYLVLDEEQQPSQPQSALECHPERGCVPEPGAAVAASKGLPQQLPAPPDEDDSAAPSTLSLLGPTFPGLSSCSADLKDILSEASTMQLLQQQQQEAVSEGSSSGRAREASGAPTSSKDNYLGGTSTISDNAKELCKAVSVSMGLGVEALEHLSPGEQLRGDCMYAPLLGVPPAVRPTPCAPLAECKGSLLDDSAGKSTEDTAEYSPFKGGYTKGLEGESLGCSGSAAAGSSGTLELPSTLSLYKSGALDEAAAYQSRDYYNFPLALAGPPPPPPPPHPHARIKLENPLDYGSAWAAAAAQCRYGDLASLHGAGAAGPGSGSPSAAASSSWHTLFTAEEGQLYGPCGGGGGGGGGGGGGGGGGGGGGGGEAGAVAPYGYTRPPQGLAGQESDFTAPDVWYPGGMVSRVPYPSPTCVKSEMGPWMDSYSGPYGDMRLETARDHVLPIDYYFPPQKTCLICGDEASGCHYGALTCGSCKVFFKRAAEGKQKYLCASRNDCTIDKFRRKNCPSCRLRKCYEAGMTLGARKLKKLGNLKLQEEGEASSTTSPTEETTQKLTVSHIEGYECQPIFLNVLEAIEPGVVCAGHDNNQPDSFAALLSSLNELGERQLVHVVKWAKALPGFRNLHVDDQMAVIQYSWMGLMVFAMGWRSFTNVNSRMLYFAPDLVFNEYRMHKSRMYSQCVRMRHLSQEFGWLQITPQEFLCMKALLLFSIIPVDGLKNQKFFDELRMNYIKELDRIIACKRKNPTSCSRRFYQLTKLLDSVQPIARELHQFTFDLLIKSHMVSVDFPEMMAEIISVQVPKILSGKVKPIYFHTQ
Chain of Thyrotropin receptor (Homo sapiens) (P16473 whole entry, looked up): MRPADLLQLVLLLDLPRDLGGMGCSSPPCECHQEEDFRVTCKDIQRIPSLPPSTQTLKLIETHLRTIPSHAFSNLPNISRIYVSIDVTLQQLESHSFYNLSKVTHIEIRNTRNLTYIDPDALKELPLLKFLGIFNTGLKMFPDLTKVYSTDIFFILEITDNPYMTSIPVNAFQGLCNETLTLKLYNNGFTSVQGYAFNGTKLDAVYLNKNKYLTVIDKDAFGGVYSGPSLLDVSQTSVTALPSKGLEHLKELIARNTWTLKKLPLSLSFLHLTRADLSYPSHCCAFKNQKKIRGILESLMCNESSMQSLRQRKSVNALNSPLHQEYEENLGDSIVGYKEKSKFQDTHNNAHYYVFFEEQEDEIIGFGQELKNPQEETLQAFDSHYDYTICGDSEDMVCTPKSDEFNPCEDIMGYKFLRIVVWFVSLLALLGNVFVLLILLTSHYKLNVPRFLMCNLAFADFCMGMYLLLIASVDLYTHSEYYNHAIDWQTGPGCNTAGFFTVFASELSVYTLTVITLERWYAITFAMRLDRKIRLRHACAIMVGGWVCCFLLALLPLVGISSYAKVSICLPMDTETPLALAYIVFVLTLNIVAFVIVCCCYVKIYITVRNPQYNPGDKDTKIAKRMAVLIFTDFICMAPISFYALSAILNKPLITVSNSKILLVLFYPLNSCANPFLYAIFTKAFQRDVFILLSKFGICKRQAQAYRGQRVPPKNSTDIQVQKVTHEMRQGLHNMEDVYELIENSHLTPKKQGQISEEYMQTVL
Chain of Estrogen receptor beta (Homo sapiens) (Q92731 whole entry, looked up): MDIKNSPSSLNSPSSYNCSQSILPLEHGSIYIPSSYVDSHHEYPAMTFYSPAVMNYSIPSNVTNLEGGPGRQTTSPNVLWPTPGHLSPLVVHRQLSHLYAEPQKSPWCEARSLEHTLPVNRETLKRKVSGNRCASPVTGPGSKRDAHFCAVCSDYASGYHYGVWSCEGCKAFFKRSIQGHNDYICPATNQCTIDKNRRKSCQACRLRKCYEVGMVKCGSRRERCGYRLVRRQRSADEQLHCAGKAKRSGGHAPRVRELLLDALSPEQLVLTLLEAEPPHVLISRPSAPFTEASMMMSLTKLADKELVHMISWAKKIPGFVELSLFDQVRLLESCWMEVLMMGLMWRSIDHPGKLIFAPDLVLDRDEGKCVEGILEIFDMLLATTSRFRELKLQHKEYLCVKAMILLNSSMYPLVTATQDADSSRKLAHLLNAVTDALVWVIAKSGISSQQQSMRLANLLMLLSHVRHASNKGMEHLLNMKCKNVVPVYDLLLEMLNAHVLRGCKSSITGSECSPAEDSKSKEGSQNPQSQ

CC(C)c1ccc2cc(C(C)C)ccc2c1
inactive: [1] | [2] | [3] | [4] | [5] | [6] | [7] | [8] | [9] | [10] | [11] | [12] | [13] | [14] | [15] | [16]

NS(=O)(=O)c1cc2c(cc1Cl)CN(C1CCCCC1)C2=O
inactive: [1] | [2] | [3] | [5] | [6] | [7] | [8] | [9] | [10] | [17] | [11] | [12] | [13] | [15] | [16]

Cc1ccsc1/C=C/C1=NCCCN1C
inactive: [1] | [2] | [4] | [18] | [5] | [6] | [7] | [19] | [8] | [9] | [10] | [17] | [11] | [12] | [13] | [14] | [15]

O=C(O)c1cc(Br)c(O)c(Br)c1
inactive: [1] | [2] | [3] | [5] | [6] | [7] | [19] | [8] | [9] | [10] | [17] | [11] | [12] | [20] | [13] | [15] | [16]

O=C(OCc1ccccc1)C(=O)OCc1ccccc1
inactive: [1] | [2] | [3] | [4] | [5] | [6] | [7] | [8] | [9] | [10] | [17] | [11] | [12] | [20] | [13] | [14] | [15] | [16]

CCN1CCc2nc(N)oc2CC1
inactive: [1] | [2] | [4] | [18] | [5] | [6] | [7] | [19] | [8] | [9] | [10] | [17] | [11] | [12] | [13] | [14] | [15] | [16]

OCCN(CCO)c1cccc(Cl)c1
inactive: [1] | [2] | [3] | [5] | [6] | [7] | [8] | [9] | [10] | [17] | [12] | [20] | [13] | [15]
